Common to all, as to set-up: scale not given: direction of the effect not stated beside the values
Test [1] deals with Protein translocase subunit SecA (Escherichia coli (strain K12)) (UniProt P10408). Description: Assay to Identify E. coli SecA ATPase Inhibitors. Type of test: functional. The note with it: 30 µM.
Test [2] has as its target T1, Ubiquitin-activating enzyme e1, putative (Leishmania donovani (strain BPK282A1)) (UniProt E9BSI1).
T1 sequence (whole entry): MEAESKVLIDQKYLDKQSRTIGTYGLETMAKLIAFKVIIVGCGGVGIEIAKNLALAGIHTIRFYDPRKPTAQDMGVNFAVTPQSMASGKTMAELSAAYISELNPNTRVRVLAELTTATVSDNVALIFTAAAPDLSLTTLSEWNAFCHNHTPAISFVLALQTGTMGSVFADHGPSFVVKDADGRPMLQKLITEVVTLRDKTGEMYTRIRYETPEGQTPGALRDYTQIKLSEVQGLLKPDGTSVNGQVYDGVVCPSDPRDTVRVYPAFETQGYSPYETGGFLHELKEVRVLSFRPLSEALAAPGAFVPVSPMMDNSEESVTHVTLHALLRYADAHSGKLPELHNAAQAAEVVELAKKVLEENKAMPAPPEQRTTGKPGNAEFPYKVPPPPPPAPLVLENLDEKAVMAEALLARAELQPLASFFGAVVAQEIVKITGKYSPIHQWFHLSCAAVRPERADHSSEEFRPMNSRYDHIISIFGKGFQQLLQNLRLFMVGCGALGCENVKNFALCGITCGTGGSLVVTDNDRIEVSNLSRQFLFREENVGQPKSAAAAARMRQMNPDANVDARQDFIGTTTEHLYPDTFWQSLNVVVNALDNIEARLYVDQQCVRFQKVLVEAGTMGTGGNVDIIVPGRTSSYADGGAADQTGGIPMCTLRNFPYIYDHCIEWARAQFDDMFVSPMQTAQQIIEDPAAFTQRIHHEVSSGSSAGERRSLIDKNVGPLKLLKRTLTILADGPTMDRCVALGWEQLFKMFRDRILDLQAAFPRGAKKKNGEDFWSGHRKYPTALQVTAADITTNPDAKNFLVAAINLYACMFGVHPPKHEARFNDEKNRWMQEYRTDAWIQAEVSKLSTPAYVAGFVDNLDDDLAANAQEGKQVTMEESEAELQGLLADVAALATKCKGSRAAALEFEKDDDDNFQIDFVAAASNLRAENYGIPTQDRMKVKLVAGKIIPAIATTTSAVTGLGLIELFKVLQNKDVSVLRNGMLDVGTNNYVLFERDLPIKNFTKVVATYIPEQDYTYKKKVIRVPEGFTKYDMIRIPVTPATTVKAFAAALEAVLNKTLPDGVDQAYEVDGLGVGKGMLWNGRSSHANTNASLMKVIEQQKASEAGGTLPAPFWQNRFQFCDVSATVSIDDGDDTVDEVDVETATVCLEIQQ
Description: Leishmania donovani Ubiquitin Activating Enzyme (LdE1). The class given is functional. Particulars: 30 µM.

Test [3] deals with AMP-activated protein kinase, AMPK (Homo sapiens) (UniProt P54646+O43741+P54619+Q9UGJ0+Q9Y478+Q13131+Q9UGI9). Description: AMP-dependent Kinase enzyme assay. An in vitro enzyme assay that detects ADP turnover that is directly proportional to AMPK activity. This uses naive AMPK that is activated during the assay with MK-8722. The class given is functional. Particulars: 30 µM.
Test [4] has as its target Sialic acid-binding Ig-like lectin 9 (Homo sapiens) (UniProt Q9Y336). Description: Hs-Siglec9 ALPHAscreen SOP 20170721. The note with it: 10 µM.
Another test relates to Trypanosoma cruzi. Description: Trypanosoma cruzi phosphomannomutase and mannose-1-phosphate guanylyltransferase assay. The class given is functional. The note with it: 10 µM.
Test [5] concerns the target T2, Arginase-2, mitochondrial (Homo sapiens) (UniProt P78540).
T2 sequence (whole entry): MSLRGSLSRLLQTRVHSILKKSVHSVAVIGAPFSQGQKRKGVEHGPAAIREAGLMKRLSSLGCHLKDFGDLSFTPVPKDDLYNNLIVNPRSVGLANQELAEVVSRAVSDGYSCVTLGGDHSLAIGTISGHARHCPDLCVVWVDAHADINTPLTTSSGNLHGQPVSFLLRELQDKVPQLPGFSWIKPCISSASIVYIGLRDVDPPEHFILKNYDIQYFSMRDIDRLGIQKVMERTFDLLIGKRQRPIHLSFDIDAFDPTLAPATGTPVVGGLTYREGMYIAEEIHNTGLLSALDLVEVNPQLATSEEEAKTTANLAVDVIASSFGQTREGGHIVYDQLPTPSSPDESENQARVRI
Description: in vitro enzyme assay to detect the production of urea directly proportional to the activity of Arginase II. Further: in the data most compounds retested in dose-response had high values. The class given is functional. The note with it: 33.3 µM.

The target in test [6] is T3, Proteasome subunit beta (Trypanosoma cruzi) (UniProt O96673).
T3 sequence (whole entry): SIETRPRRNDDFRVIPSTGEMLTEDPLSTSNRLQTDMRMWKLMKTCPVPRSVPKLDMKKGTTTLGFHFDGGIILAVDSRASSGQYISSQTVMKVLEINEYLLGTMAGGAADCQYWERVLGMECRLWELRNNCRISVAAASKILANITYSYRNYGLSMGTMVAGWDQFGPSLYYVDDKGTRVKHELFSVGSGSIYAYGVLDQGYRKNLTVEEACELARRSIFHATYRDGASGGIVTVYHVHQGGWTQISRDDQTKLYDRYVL
Description: Trypanosoma cruzi proteasome chymotrypsin-like activity (TcProtChymo) assay. Further: in the data most compounds retested in dose-response had high values. Type of test: functional. The note with it: 9.37 µM.

Another test is filed under the species Homo sapiens. Description: To identify inhibition of the IFN signalling (Jak-Stat) pathway via expression of an eGFP reporter gene under the control of an IFN-stimulated response element (ISRE) containing MxA promoter. Type of test: functional. The note with it: 30 µM.
The target of test [7] is T4, Tyrosyl-tRNA synthetase, putative (Trypanosoma cruzi (strain CL Brener)) (UniProt Q4DSP6).
T4 sequence (whole entry): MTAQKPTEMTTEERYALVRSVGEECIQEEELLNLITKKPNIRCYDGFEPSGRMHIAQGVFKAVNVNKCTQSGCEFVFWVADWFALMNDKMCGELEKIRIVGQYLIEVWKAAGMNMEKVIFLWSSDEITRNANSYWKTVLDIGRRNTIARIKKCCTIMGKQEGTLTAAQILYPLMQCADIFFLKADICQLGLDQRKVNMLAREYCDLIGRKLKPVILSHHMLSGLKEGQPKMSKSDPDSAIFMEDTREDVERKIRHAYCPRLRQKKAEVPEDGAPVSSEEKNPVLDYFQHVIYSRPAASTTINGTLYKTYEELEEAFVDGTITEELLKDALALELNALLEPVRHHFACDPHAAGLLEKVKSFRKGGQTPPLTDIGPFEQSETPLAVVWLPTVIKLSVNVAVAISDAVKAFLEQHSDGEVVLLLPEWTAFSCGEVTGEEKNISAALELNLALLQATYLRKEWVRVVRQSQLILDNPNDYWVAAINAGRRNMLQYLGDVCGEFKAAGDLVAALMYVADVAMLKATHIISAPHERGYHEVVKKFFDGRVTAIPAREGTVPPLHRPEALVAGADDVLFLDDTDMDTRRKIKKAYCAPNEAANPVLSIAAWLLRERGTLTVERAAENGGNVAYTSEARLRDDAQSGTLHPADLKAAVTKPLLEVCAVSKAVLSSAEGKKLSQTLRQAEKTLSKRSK
Description: Trypanosoma cruzi tyrosyl tRNA synthetase (TcYRS) _High Tyrosine SOP. Further: in the data most compounds retested in dose-response had high values. Type of test: functional. The note with it: 30 µM.

For test [8], the target named is T4, Tyrosyl-tRNA synthetase, putative (Trypanosoma cruzi (strain CL Brener)). Description: Trypanosoma cruzi tyrosyl tRNA synthetase (TcYRS) SOP. The note with it: 30 µM. Type of test: functional.
In test [9] the target is Chromo domain-containing protein 1 (Saccharomyces cerevisiae (strain ATCC 204508 / S288c) (Baker's yeast)) (UniProt P32657). Description: ScCHD-1 Enzyme Inhibition Assay. Further: in the data most compounds retested in dose-response had high values. The class given is functional. Particulars: 30 µM.

For some of these results: Entries with a potency or affinity are not part of this list.

Sialic acid-binding Ig-like lectin 9 (Homo sapiens), sequence (Q9Y336 whole entry): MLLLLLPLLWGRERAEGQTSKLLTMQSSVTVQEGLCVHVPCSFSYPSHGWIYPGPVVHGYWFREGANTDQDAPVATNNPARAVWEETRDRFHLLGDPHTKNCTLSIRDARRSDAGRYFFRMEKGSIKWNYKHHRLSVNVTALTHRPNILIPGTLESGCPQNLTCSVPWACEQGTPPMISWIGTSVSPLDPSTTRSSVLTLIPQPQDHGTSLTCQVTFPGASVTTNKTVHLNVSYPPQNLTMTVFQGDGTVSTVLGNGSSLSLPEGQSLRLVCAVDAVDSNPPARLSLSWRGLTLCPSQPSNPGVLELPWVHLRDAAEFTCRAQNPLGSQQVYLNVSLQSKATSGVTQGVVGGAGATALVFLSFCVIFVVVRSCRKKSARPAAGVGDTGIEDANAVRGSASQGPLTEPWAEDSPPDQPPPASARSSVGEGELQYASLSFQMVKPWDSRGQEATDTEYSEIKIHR
Protein translocase subunit SecA (Escherichia coli (strain K12)), sequence (P10408 whole entry): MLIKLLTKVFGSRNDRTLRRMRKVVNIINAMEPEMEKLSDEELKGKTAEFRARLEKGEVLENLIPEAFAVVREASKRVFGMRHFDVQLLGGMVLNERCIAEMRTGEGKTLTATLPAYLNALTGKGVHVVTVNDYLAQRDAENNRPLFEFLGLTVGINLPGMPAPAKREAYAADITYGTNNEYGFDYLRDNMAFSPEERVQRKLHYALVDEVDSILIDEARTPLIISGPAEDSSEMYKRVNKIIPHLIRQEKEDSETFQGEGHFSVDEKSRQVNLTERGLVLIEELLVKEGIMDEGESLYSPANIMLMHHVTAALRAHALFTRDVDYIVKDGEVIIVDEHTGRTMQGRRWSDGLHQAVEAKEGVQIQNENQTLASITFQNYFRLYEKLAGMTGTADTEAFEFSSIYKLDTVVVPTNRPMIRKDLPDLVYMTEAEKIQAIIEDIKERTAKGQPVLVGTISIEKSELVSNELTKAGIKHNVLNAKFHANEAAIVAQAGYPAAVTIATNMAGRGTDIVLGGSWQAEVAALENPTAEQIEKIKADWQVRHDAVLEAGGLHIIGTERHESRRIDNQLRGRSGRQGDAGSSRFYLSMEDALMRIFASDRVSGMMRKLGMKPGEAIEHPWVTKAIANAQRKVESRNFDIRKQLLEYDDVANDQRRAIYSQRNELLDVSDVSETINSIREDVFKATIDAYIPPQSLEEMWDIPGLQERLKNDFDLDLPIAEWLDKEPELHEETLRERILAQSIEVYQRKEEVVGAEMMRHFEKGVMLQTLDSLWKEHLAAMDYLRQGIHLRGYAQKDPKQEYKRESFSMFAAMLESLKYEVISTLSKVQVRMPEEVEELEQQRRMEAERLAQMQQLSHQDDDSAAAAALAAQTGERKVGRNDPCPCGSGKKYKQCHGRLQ
Chromo domain-containing protein 1 (Saccharomyces cerevisiae (strain ATCC 204508 / S288c) (Baker's yeast)), sequence (P32657 whole entry, the tested form may be a part): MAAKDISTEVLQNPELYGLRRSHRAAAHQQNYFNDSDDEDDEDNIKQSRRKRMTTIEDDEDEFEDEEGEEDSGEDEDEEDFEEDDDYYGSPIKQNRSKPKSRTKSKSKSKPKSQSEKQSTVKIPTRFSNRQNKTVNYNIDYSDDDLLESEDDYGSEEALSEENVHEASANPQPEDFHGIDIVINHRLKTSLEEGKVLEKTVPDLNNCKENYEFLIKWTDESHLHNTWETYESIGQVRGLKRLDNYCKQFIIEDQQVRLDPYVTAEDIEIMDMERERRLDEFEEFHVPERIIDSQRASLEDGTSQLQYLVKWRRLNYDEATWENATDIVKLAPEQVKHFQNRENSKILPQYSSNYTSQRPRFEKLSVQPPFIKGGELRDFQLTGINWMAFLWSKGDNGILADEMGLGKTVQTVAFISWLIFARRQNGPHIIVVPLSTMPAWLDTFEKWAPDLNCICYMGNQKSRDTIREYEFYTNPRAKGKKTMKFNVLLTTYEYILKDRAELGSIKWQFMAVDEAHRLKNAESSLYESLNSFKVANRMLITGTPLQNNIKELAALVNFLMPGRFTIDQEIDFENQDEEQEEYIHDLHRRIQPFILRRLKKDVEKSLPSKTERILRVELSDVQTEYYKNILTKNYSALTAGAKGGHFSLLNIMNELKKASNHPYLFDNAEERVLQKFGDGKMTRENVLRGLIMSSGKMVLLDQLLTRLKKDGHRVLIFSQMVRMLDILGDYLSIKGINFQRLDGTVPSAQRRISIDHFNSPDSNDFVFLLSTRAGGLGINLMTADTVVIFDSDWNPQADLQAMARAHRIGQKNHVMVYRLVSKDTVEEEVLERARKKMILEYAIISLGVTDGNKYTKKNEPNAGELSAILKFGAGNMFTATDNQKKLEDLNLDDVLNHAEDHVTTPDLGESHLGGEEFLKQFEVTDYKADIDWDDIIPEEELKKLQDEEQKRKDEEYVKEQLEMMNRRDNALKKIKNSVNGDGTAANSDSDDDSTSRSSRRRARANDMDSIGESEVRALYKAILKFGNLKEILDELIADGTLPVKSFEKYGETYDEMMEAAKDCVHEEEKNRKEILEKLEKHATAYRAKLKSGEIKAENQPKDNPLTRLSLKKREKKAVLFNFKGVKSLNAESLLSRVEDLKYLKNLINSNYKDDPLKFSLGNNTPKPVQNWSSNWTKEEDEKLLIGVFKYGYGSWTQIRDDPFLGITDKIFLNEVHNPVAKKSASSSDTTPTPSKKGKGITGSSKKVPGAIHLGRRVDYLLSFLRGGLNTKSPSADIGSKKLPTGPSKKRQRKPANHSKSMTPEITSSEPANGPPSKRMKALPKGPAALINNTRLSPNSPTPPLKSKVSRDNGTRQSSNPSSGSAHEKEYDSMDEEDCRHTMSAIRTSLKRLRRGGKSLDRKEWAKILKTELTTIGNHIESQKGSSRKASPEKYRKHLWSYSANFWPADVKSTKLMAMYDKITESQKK

In the case of `Cc1noc(C)c1-c1cccc(CC2CCN(C(=O)c3cc[nH]n3)C2)n1` (stereo unspecified), the Percent Effect in test [1] is -2.86%; in test [2], 10.7%; in test [3], 9.02%; in test [4], 7.09%; in the test with Trypanosoma cruzi, -2.95%; in test [5], -1.17%. The Percent Effect in test [6] is 8.72%; in the test filed under Homo sapiens, 15.2%; in test [7], 4.25%; in test [8] it was 8.97%; in test [9] it was -0.89%.
In the case of `O=C(Cn1ccc2c(Cl)cccc21)N[C@@H](C(=O)O)c1ccccc1`, the Percent Effect in test [1] was -1.64%; in test [2], 4%; in test [3], 6.31%; in test [4], 0.703%; in the test with Trypanosoma cruzi, -4.71%; in test [5], -7.57%. For the same compound, the Percent Effect in [6] was 19.8%; in the test filed under Homo sapiens, -11.3%; in test [7], -7.41%; in test [8] it was -2.56%; in test [9], -4.5%.
`c1cncc(OCc2noc3c2CN(Cc2ccoc2)CC3)c1`: the Percent Effect in test [1] is -1.69%; in test [2], 22.7%; in test [3] it was -8.08%; in test [4], -0.376%; in the test with Trypanosoma cruzi it was 3.93%; in test [5] it was -2.99%. Further, the Percent Effect in test [6] was 22.7%; in the test listed under Homo sapiens, 8.21%; in test [7], 5.29%; in test [8], 15.4%; in test [9] it was -11.2%.
As for `CC(C)Oc1ncccc1CNC(=O)N1CCC1c1ccccc1` (stereo unspecified), the Percent Effect is -7.94% in test [1]; 13.2% in [2]; -8.45% in [3]; 2.16% in test [4]; 11.3% in the test on Trypanosoma cruzi; -0.766% in test [5]. For the same compound, the Percent Effect in test [6] was 9.69%; in the test listed under Homo sapiens, 23.3%; in test [7], 7.35%; in test [8], 17.1%; in [9], -12%.
Turning to `Cc1cnn(CCNCc2csc(-c3ccc4c(c3)OCO4)n2)c1`, the Percent Effect was -4.64% in test [1]; -13.2% in test [2]; -1.92% in test [3]; -4.07% in [4]; -5.83% in the test with Trypanosoma cruzi; 2.68% in [5]. Further, the Percent Effect in test [6] amounted to 11.2%; in the test listed under Homo sapiens it was 24%; in test [7], 1.47%; in [8], 4.88%; in test [9], 18%.
Consider `COc1cc(CNC(=O)c2c(C)noc2C(C)C)ccn1`, for which the Percent Effect is -2.87% in test [1]; 26% in [2]; -8.18% in test [3]; 3.15% in test [4]; 3.75% in the test on Trypanosoma cruzi; 3.92% in [5]. For the same compound, the Percent Effect in test [6] is 10.8%; in the test listed under Homo sapiens, 9.63%; in test [7], 10.7%; in test [8], 21.9%; in [9], -10.2%.
For `Cc1noc(C)c1CN(C)CC1CCCN1c1cccnn1` (stereo unspecified), the Percent Effect is -3.03% in test [1]; 13% in [2]; 1.18% in test [3]; -2.33% in test [4]; 0.0979% with Trypanosoma cruzi; 0.21% in [5]. Besides, the Percent Effect was 11.7% in test [6]; 11.2% in the test filed under Homo sapiens; 6.67% in [7]; 18.8% in [8]; -25.9% in test [9].
In the case of `Cn1c(Cn2ccnc2)nnc1C1CCN(C(=O)C2(C)CC2)CC1`, the Percent Effect is -1.61% in test [1]; 11% in test [2]; -0.77% in test [3]; 4.51% in test [4]; -2.98% in the test on Trypanosoma cruzi; -4.39% in [5]. In addition, the Percent Effect in [6] was 21%; in the test listed under Homo sapiens, 17%; in test [7], 5.21%; in test [8], 18.5%; in test [9] it was -5.12%.
On to `CC(NC(=O)NCCN1CCCCCC1=O)c1nncn1C` (stereo unspecified), for which the Percent Effect in test [1] was -5.58%; in test [2], 13.5%; in test [3] it was -10.1%; in [4] it was 13.4%; in the test on Trypanosoma cruzi, 4.92%; in test [5] it was -3.51%. In addition, the Percent Effect is -2.69% in [6]; 11.3% in the test filed under Homo sapiens; 7.92% in [7]; 15.8% in [8]; -6.06% in test [9].
Turning to `O=C1NCC2(CCCN(CCc3ccccc3)C2)Oc2ccccc21` (stereo unspecified), the Percent Effect in [1] is -3.06%; in test [2] it was 6.76%; in test [3] it was 2.18%; in test [4], -8.67%; with Trypanosoma cruzi, -3.36%; in [5], 2.55%. The Percent Effect in test [6] was 6.86%; in the test listed under Homo sapiens, 15.8%; in test [7], -1.07%; in [8], 6.49%; in test [9], -14.2%.
Regarding `COc1ccc(CCNC(=O)NC2CCCC2)cc1OC`, the Percent Effect in [1] was 0.159%; in [2] it was 8.11%; in [3] it was -0.309%; in test [4], 3.69%; in the test on Trypanosoma cruzi it was -1.16%; in test [5], 3.33%. Moreover, the Percent Effect was 13.3% in test [6]; 6.13% in the test filed under Homo sapiens; 5.82% in test [7]; 9.76% in test [8]; -3.01% in test [9].

These data come from ChEMBL document CHEMBL3988442, “University of Dundee, Small-Polar-MMV Screening Library” (2021).
